The results in this text go back to the supplement of paper PMC3334620.

The full ranking holds about 33,000 sequences; the median of “E-score (-0.5 to 0.5)” is about -0.0059, and the highest 2% start at about 0.26. The list comes from a sample in which the highest values are over-represented; it also holds similar and randomly drawn sequences.

For this assay, the target named is T1, Cin5 (UniProt P40917).
T1 sequence: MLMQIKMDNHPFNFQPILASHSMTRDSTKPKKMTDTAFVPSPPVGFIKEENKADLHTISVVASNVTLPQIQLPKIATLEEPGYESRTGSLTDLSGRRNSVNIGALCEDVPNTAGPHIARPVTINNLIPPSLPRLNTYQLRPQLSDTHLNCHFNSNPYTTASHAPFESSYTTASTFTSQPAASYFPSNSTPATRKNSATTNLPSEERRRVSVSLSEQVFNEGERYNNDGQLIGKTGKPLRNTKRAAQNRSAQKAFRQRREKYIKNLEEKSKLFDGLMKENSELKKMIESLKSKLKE
The assay can be described thus: PBM E-score (8-mer binding enrichment) (E-score (-0.5 to 0.5)); higher = stronger / more preferred TF binding. The note with it: protein concentration: 100 nM; construct: GST-full length. As to the method:
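Universal 'all 10-mer' protein binding microarrays (Agilent AMADID 015681) probed with GST-tagged S. cerevisiae TFs (full-length or DBD) made by in vitro transcription/translation (PURExpress), about 100-200 nM. Bound TF was detected with fluorescent anti-GST. Each ungapped 8-mer (which stands for itself and its reverse complement) is scored by the PBM enrichment score (E-score), a modified Wilcoxon-Mann-Whitney statistic from -0.5 to +0.5, computed with the Universal PBM Analysis Suite. Scale: above 0.35 generally sequence-specific binding.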
As for ACTTACAC, the “PBM E-score” value is -0.04.
Regarding CCGAGGAG, the “PBM E-score” value was -0.213.
Regarding ATTATACA, the “PBM E-score” value was 0.123.
As to GTTAGGTA, the “PBM E-score” value is 0.242.
Next, GTACTCTA: -0.0538; ATCCGCGG: 0.271.
Take AAGGTTAA: the “PBM E-score” value was found to be 0.0178.
Regarding ACAAATTG, the “PBM E-score” value was 0.248.
As to CACCAGCG, the “PBM E-score” value was -0.0689.
As to ATTAGCTA, the “PBM E-score” value amounted to 0.3.
Take CGAGCGCA: the “PBM E-score” value is 0.0288.
As for GAAACGCC, the “PBM E-score” value worked out at 0.114.
As for ACAATCGA, the “PBM E-score” value is 0.0876.
In the case of TCGCAAAA, the “PBM E-score” value came to 0.156.
Next, AAGGGAGT: -0.285; ATAATCAA: 0.227.
With AGCTGTTC, the “PBM E-score” value was -0.0725.
The value for AAGCAGAT was 0.128; that for GTTACGGA was -0.122; that for GCTTGAAA was 0.0153.
The value for AACCTCCG was -0.183; that for GCCGCGAA was -0.133.
ACGCAGTA: the “PBM E-score” value was -0.15.
AAATTCCA: the “PBM E-score” value worked out at 0.295.
For the sequence ATAGCTTA, the “PBM E-score” value is 0.154.
Regarding CTCGTAAC, the “PBM E-score” value was 0.129.
As for TCCTTACA, the “PBM E-score” value was found to be -0.021.
In the case of TAATGTGA, the “PBM E-score” value came to 0.292.
The value for ATGATGTG was 0.145; that for TTAACTAA was 0.343; that for GTCTGAAC was -0.16.
The value for AATTAGAC was 0.0847; that for GCTTACCA was 0.381; that for AACCGAAC was -0.0782.
For the sequence AAGCTTGC, the “PBM E-score” value worked out at -0.0817.
On to CCGGGGCC, for which the “PBM E-score” value is -0.242.
As to AGTATGTG, the “PBM E-score” value was 0.14.
Turning to ACCACCTG, the “PBM E-score” value amounted to -0.0268.
Regarding CCCTGCAA, the “PBM E-score” value was found to be -0.132.
Next, GCAATCGA: 0.0191; AATTTTCC: 0.289; TCGGCCGA: 0.0246.
Next, CGTCCCAC: -0.0257.
GCAACTCA: the “PBM E-score” value is 0.00079.
For AATTTATC, the “PBM E-score” value amounted to 0.27.
Next, CGCCATCA: -0.202.
For the sequence AGTACGTG, the “PBM E-score” value amounted to -0.096.
For AGACACCT, the “PBM E-score” value was -0.048.
Take CTCTGGAC: the “PBM E-score” value amounted to 0.0765.
Regarding ACACTCAC, the “PBM E-score” value was 0.066.
For the sequence ATTTCTCC, the “PBM E-score” value turned out to be 0.0831.
Consider ATTATCCG, for which the “PBM E-score” value came out at 0.289.
Regarding ATTACTAA, the “PBM E-score” value came to 0.334.
Next, TCTTAGAA: 0.0741.
Consider CATGTTGA, for which the “PBM E-score” value came out at 0.293.
Regarding ATTGTTAC, the “PBM E-score” value was found to be 0.276.
Next, AGAAGCGC: 0.0405; CGAAGTAG: 0.00111; TGAGGCCA: 0.0508.
Turning to GGTAAGTA, the “PBM E-score” value came out at -0.00023.
As to ATATCGCC, the “PBM E-score” value is 0.0352.
With CAACATAA, the “PBM E-score” value is 0.286.
As for CCCACAGC, the “PBM E-score” value was determined as -0.192.
With GAAAGAAA, the “PBM E-score” value was found to be 0.283.
Regarding ACGGAACA, the “PBM E-score” value was 0.2.
Turning to GGGAATGA, the “PBM E-score” value was 0.277.
Regarding AACAATAC, the “PBM E-score” value came to 0.187.
On to CAAGAACA, for which the “PBM E-score” value is -0.0469.
For CACACACG, the “PBM E-score” value worked out at -0.0573.
In the case of AACCCAAC, the “PBM E-score” value is 0.17.
Take AGTTGAAA: the “PBM E-score” value stood at -0.0098.
With GAATCGCA, the “PBM E-score” value is -0.0879.
In the case of CGTGCTGA, the “PBM E-score” value was determined as 0.0279.
For AACTCGGC, the “PBM E-score” value was 0.121.
Next, ATAAGGCG: 0.0483; AAAACTAT: 0.2.
As to ACTACGTC, the “PBM E-score” value was 0.00455.
As to ACTATAAT, the “PBM E-score” value is 0.27.
Regarding ATTACGAG, the “PBM E-score” value amounted to 0.299.
As for CTATAAAA, the “PBM E-score” value was -0.0202.
For GTAGATAC, the “PBM E-score” value was 0.0747.
Consider AAAGCTGA, for which the “PBM E-score” value came out at -0.056.
With GGGCGGTA, the “PBM E-score” value was -0.169.
In the case of ACAATAAC, the “PBM E-score” value came out at 0.143.
The value for ATGAATGC was 0.167.
As for GACCGGAA, the “PBM E-score” value stood at -0.0318.
With AACAATTA, the “PBM E-score” value was determined as 0.295.
Take GCTTATCA: the “PBM E-score” value came out at 0.285.
Regarding AATTAGTA, the “PBM E-score” value stood at 0.308.
Regarding CGATTACA, the “PBM E-score” value was 0.177.
As for CATTATAC, the “PBM E-score” value came to 0.287.
Consider ATATATTA, for which the “PBM E-score” value is 0.272.
Next, AGCGTAAT: 0.13.
Next, CACTGTAC: -0.0867; GCACGTAA: -0.00694; ACATGTTA: 0.126.
Consider CTAAATTC, for which the “PBM E-score” value was found to be 0.0709.
